# Compound activity from PubChem.
# FAS TE block: blocks the thioesterase domain of human fatty acid synthase; AID 602261; recombinant FAS-TE, OMFH fluorogenic substrate, fluorescence endpoint; inhibition, % at 15 µM; 360,000 tested, 0.67% active;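 active = compounds whose normalised, plate-corrected inhibition of enzyme fluorescence in the single-dose primary screen is 50% or more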
# TAG inh: reduces triacylglycerol accumulation in H9c2 cells | 230,000 tested, 0.66% active | inhibition, % at 12.5 µM | Nile Red lipid (TAG) fluorescence; cells loaded with 200 µM oleic acid;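 active = pattern-corrected inhibition of lipid staining of at least 50% with the nuclear-stain viability signal not falling by more than 50%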
# beta cell repl: inducers of beta-cell replication in MIN6 cells | MIN6 cells proliferation, ATPlite luminescence, 48 h; cells starved in 0.2% serum; 100% = growth in 10% serum | proliferation, % at 10 µM | 330,000 tested, 0.29% active;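 active = compounds whose signal lies at least 3.5 SD above the mean of all wells on their plate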
# m-calpain inh: inhibitors of pig calpain II | inhibition, % at 16 µM | AID 1236 | 220,000 tested, 0.37% active | purified calpain II, fluorogenic peptide substrate, 30 min;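 active = inhibition above about 50%, limit read from the data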
# aDG glyco up: increases alpha dystroglycan glycosylation; Pro5-aDG cells, alpha-DG glycosylation AlphaScreen (IIH6); 0% Pro5, 100% B10-LARGE cell signal; activation, % at 10 µM; 360,000 tested, 0.22% active; AID 624168;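 active = activation of at least 8% versus controls, or a plate z-score of at least 8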;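 note: Pro5 are CHO cells carrying HIG-tagged alpha-DG that lacks glycosylation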
# H9c2 protect: modulators protecting cardiomyocytes from myocardial damage; H9c2 cardiomyocytes, H2O2 injury protection, ATPLite, 2 h; protection from H2O2 cell death, % at 20 µM; AID 588492; 360,000 tested, 0.63% active;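 active = compounds giving at least 50% protection of heart cells from peroxide-induced death in the single-dose screen, raw or plate-pattern-corrected value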
# Numbers stand for hits; . = inactive; / = no result given. Shown are actives, neighbours in structure and some others; about 2.3% of the full set was active somewhere.
SMILES,FAS TE block,TAG inh,beta cell repl,m-calpain inh,aDG glyco up,H9c2 protect
N/C(=N\OC(=O)CCC1CCCCC1)c1ccc([N+](=O)[O-])cc1,.,.,.,.,.,.
Cc1ccc(S(=O)(=O)Cn2nnnc2C(CC(C)C)N2CCN(c3ccccc3)CC2)cc1 (centres undefined),.,.,.,.,.,.
CCC(=O)Nc1cc2c(cc1Cl)-c1ccccc1C2,.,.,/,/,.,.
Cc1ccc2c(c1)Oc1ccc(NC(=O)CCl)cc1C(=O)N2,.,56,.,.,.,.
Oc1cc(NCCN2CCOCC2)cc2cccnc12,.,74,.,/,.,.
c1ccc(-c2csc(-c3cccnc3)n2)cc1,.,.,.,.,.,.
CCc1ccc(OCc2n[nH]c(=S)n2Cc2ccccc2)cc1,.,/,.,53.8,.,.
O=C(/C=C\c1ccccc1)NCC(=O)N/N=C/c1ccc(O)cc1O,.,/,.,/,.,66
Cc1c(O)ccc(/C(Cc2ccc3ccccc3n2)=N\N)c1O,.,.,.,.,.,63
Cc1ccc2[nH]c3c(N4CCc5ccccc5C4)ncnc3c2c1,.,.,.,.,6.7,.
COc1ccnc(Oc2ccc(F)cc2)c1C(=O)N/C=N/OCc1ccc(Cl)cc1Cl,.,/,.,.,.,50.9
CC(C)Cn1c(=O)c(C(=O)NCc2ccccn2)c(O)c2ccccc21,.,.,.,.,.,56
O=C(Nc1ccc(F)cc1)C(=O)c1c(O)[nH]c2ccc([N+](=O)[O-])cc12,.,.,.,56.8,.,.
O=C(CCl)Nc1cccc(S(=O)(=O)NC2=NCCCCC2)c1,.,57,.,/,.,.
COc1ccc(CCNC(=O)C(=O)NCC2CCCN2S(=O)(=O)c2cc(C)ccc2C)cc1 (centres undefined),.,.,.,/,.,76
COc1ccc(Cc2nc3ccccc3n2CC(=O)N/N=C/c2ccccc2)cc1OC,.,/,.,.,.,.
O=C(O)c1cccc(N/N=C/c2cc(Br)cc(Br)c2O)c1,.,.,.,.,.,.
O=C(Nc1nc(-c2cccs2)cs1)c1cccc(S(=O)(=O)N2CCCCC2)c1,.,.,.,.,.,.
CCOC(=O)Cc1c(C)nc2c(-c3ccc(Cl)cc3)c[nH]n2c1=O,.,.,.,.,.,52
CC(=O)C1C=CC(C)(C(=O)O)C2C=C(C)C(=O)C(C)(O)C12 (centres undefined),.,.,/,/,.,.
COc1ccccc1-c1cnc(C(O)c2ccc(C)cc2C)[nH]1 (centres undefined),.,.,/,/,.,.
CCC(CC)C(=O)N(C)c1c(C)nc2c(OCc3cccc(Cl)c3)cccn12,.,.,/,/,.,.
CC1CCN(C(=O)COC(=O)c2n[nH]c(=O)c3ccccc23)CC1,.,.,.,/,.,62
Cc1cccnc1NCc1ccc(O)c2ncccc12,.,.,.,.,.,.
CCN1C(=O)[C@H]2[C@@H](c3ccc(-c4cccc(Cl)c4)c(OC)c3)N[C@@](Cc3ccccc3)(C(=O)OC)[C@H]2C1=O,.,.,.,/,.,.
SMILES,FAS TE block,TAG inh,beta cell repl,m-calpain inh,aDG glyco up,H9c2 protect
COc1ccc(CN(C)C(=O)C(Cc2ccccc2)NC(=O)c2ccccc2)cc1F (centres undefined),.,.,.,/,.,50
C[C@H](CO)N1C[C@H](C)[C@H](CN(C)C(=O)Nc2ccc(N3CCN(C)CC3)cc2)OCc2cnnn2CCCC1=O,.,.,/,/,.,.
CC[C@@H]1C(c2cccc(C)c2)=NN(c2ccccc2)[C@H]1C(=O)N1CCOC1=O,.,.,/,/,.,.
O=C(NCc1ccc2c(c1)OCO2)c1ccc2c(c1)OCO2,.,.,.,.,.,.
Cc1ccc(NC(=O)C2CCCN(S(=O)(=O)c3ccc4c(c3)oc(=O)n4C)C2)nc1 (centres undefined),.,.,.,.,.,.
CCC(CC)c1nnc(NC(=O)c2cc(C(=O)OC)cc([N+](=O)[O-])c2)s1,.,/,.,.,.,.
O=C(N/N=C/c1ccc(O)cc1O)c1ccncc1,.,/,.,/,.,.
O=C(Nc1ccc2c(c1)OCO2)c1csc([C@@H]2C[C@H](O)[C@@H](CO)O2)n1,.,.,/,/,.,.
CCOC(=O)c1c(NC(=O)C2C3C=CC(C3)C2C(=O)O)sc2c1CC(C)CC2 (centres undefined),.,.,.,.,.,.
Cn1c2c(c(=O)n(C)c1=O)C(CC(=O)Nc1ccccc1)C(=O)N2 (centres undefined),.,.,.,92,.,.
COc1ccc(OCC(=O)NCCCNC(=O)COc2ccc(OC)cc2)cc1,.,.,.,/,.,.
COc1ccc(C(=O)COC(=O)CN2C(=O)C3C4CCC(C4)C3C2=O)cc1 (centres undefined),.,/,.,/,.,.
O=C1c2ccccc2NC(c2cccc([N+](=O)[O-])c2)N1O (centres undefined),.,/,.,/,.,.
CCOC(=O)c1c(NC(=O)COC(=O)c2ccc(O)cc2)sc(C(=O)N(C)C)c1C,.,.,.,.,.,63
Cc1ccc2cccc(S(=O)(=O)N3CCCc4ccccc43)c2n1,.,.,.,.,.,.
CCN1C(=O)/C(=C2\SC(N3CCOCC3)=NC2=O)c2ccccc21,.,/,.,/,.,.
CCc1cc(C(=O)N/N=C/c2ccc(O)cc2O)c2ccccc2n1,.,.,.,/,.,53
Cc1[nH]n(-c2ccccc2)c(=O)c1/C=N/NC(=O)COc1ccccc1[N+](=O)[O-],.,.,.,.,.,62
COc1ccc(NC(=O)c2ccccc2SC)cc1,.,.,.,90,.,.
C=CCNc1nc(Nc2cc(Cl)ccc2OC)nc(OC)n1,.,/,.,/,.,.
CCC(=O)OCCNc1cc(SCCC(=O)OC)c2nonc2c1[N+](=O)[O-],.,.,.,.,.,54
C=CCN=c1scc(C)n1/N=C/c1ccc(O)c(O)c1,.,.,.,.,.,65
COc1nc(N)nc2c1ncn2C1OC(CO)CC1O (centres undefined),.,.,/,/,.,.
O=C(OCc1cn([C@@H]2C[C@H](c3ccccc3)N(C(=O)c3cccs3)C[C@H]2O)nn1)c1ccccc1,.,.,/,/,.,.
COC(=O)Nc1nc(-c2ccccc2)c(C(=O)c2ccccc2)s1,.,65,.,.,.,.
C/C(=N\NC(=O)c1nnn(-c2nonc2N)c1C(C)C)c1ccc2ccccc2c1,.,/,.,/,.,.
